The values below come from PubChem BioAssay (NCI).

About 83,000 compounds went through this panel and 20% of them were active in at least one assay; those are over-represented in the sample as a whole.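 Results are percent growth after 48 hours of single-concentration exposure. 100 means growth as in untreated cells, lower positive values show inhibition; negative values down to -100 show cell death.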 The source made the active and inactive calls. Rule for the calls: active = growth percent below 10; inactive = the rest.

For the experiment, the system named is HL-60(TB) leukemia. As to the kind of experiment: NCI-60 one-dose screen, 48 h (100 = growth as untreated, 0 = no growth, -100 = all killed). The conditions noted are these: 10 µM unless noted.
With `CCN1C(=O)N(CC)C2SC(N/N=C/c3ccccc3)=NC21` (stereo not drawn), the growth is 4% (active). To `c1ccc2c(NCCCn3ccnc3)c3oc4ccccc4c3nc2c1` belongs -1.2% (active). With `NC(=O)c1c(NC(=O)c2ccc(C3CCCCC3)cc2)sc2c1CCC(=O)C2`, the growth is 7.79% (active). As to `COc1cc2c(cc1OC)C(Sc1ccc(F)cc1)c1c(nc(N)c(C#N)c1N)O2` (stereo not drawn), the growth is -14.2% (active). As to `O=C(Nc1ccccc1)Nc1nc2ccc([N+](=O)[O-])cc2s1`, the growth was -35.9% (active).

With `CCc1nn2c(C)cc(C)nc2c1Cc1ccc(/C=C/CN2CCN(CCOCCOCCN3CCN(C/C=C/c4ccc(Cc5c(CC)nn6c(C)cc(C)nc56)cc4)CC3)CC2)cc1`, the growth is -51.4% (active).

As to `Cc1nc2cnc(N)c(C#Cc3cncc(C(=O)Nc4ccc(Cl)c(C(F)(F)F)c4)c3)c2nc1C`, the growth was 15.8% (inactive). The result for `COc1ccc(/C=C2\SC(=Nc3cc(C)[nH]n3)NC2=O)cc1` reads 87.1% (inactive). To `CC1(C)CC[C@]2(C(=O)O)CC[C@]3(C)C(=CCC4[C@@]5(C)C[C@@H](O)[C@@H]6OC(c7cccc([N+](=O)[O-])c7)OC[C@@]6(C)C5CC[C@]43C)C2C1` (stereo partly drawn) belongs 42.5% (inactive); to `O=C1Nc2cc(Cl)ccc2/C1=C\c1ccc(OCc2ccc(Br)cc2F)cc1`, 66.2% (inactive).

As to `COc1ccc(Cn2cc3c(c2-c2ccccc2)CCCc2cnoc2-3)cc1[N+](=O)[O-]`, the growth was 27% (inactive). `CCNC(=O)Oc1ccc(/C(=C(/C)c2ccccc2)c2ccc(OCCN3CCCC3)cc2)cc1`: the growth was 50.7% (inactive).

In the case of `Cc1cc(NS(=O)(=O)c2ccc(-c3cnc(C4CC4)o3)cc2)ccc1I`, the growth is 1.38% (active).
